The panel holds about 79,000 compounds, 15% with a hit somewhere; the sample as a whole holds those more often. Calls of active or inactive are those of the source. Rule as the data show it: active = growth inhibition above about 70%; inactive = the rest.
Key:
[1] = NCI Yeast Anticancer Drug Screen. Data for the rad50 strain (AID 155);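 also: 0% = growth of vehicle-only cultures of the same strain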; conditions: S. cerevisiae rad50 strain growth inhibition; at 50.0 µM; hits give high values
How it was run: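 Compounds were tested on a yeast strain with an engineered DNA damage repair alteration; the reported value is growth inhibition normalised to vehicle treatment.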

[2] = NCI Yeast Anticancer Drug Screen. Data for the mec2-1 strain (AID 157); conditions: S. cerevisiae mec2-1 strain, at 50.0 µM, hits give high values
How it was run: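 Each compound was tested on mec2-1 yeast, a strain altered in DNA damage repair or cell cycle control. Growth inhibition is reported relative to vehicle.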

[3] = NCI Yeast Anticancer Drug Screen. Data for the sgs1 mgt1 strain (AID 161);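 also: 0% = growth of cultures given vehicle only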; conditions: S. cerevisiae sgs1 mgt1 strain, at 50.0 µM, hits give high values
How it was run: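 Genetically altered yeast, compound exposure, growth inhibition relative to vehicle.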

[4] = NCI Yeast Anticancer Drug Screen. Data for the cln2 rad14 strain (AID 165);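 also: 0% = growth equal to vehicle treated cultures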; conditions: S. cerevisiae cln2 rad14 strain, at 50.0 µM, hits give high values
How it was run: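 Test compounds were added to cln2 rad14 yeast cultures; inhibition of growth was then determined by comparison with vehicle treatment.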

[5] = NCI Yeast Anticancer Drug Screen. Data for the bub3 strain (AID 167); conditions: S. cerevisiae bub3 mutant strain, at 50.0 µM, hits give high values
How it was run: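 Growth of a checkpoint-deficient yeast mutant is measured after compound exposure. Values represent inhibition relative to vehicle.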

[6] = NCI Yeast Anticancer Drug Screen. Data for the mlh1 rad18 strain (AID 175); conditions: S. cerevisiae mlh1 rad18 strain growth inhibition; at 50.0 µM; hits give high values
How it was run: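 Inhibition values reflect reduced growth of mutant yeast versus vehicle-treated controls following compound exposure; the mutations affect DNA damage repair.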

Measured: growth inhibition

CC(C)CCC(=O)OC/C(=N\Nc1ccc([N+](=O)[O-])cc1[N+](=O)[O-])c1ccc(-c2ccccc2)cc1
inactive: [1] -17.7% | [2] 12.5% | [3] -15.8% | [4] -35.6% | [5] 1.9% | [6] 14.8%

C[C@]12CCC(=O)CC1CCCC2=O (stereo partly specified)
inactive: [1] 9.9% | [2] -10.8% | [3] 6.4% | [4] 24.1% | [5] -6.7% | [6] 19.8%

CN1CNC(=S)NC1
inactive: [1] 10.2% | [2] -7.85% | [3] 11% | [4] 17.6% | [5] 20.9% | [6] 15.2%

Nc1c(Br)cc(Br)cc1-c1cc(Br)cc(Br)c1N
inactive: [1] 3.65% | [2] 17% | [3] 10.4% | [4] 5.3% | [5] 13.4% | [6] 24.4%

COc1cccc(-c2nnc(-c3cccc(OC)c3)o2)c1
inactive: [1] 25.4% | [2] -12.1% | [3] 16.6% | [4] 1.95% | [5] 25.5% | [6] 0.2%

O=C(/C=C/c1ccc(F)c(F)c1)OCCc1ccccc1
inactive: [1] 28.1% | [2] 29% | [3] 32.7% | [4] 28.9% | [5] 40.9% | [6] 27.2%

Cc1cc(C)c(NC(=O)CC#N)cc1C
inactive: [1] -5% | [2] -12.6% | [3] -17.4% | [4] -51.4% | [5] -1.35% | [6] -6.6%

Cc1ccc(-c2nnc(CCCCCCCCc3nnc(-c4ccc(C)cc4O)n3N)n2N)c(O)c1
inactive: [1] 9.2% | [2] -21.9% | [3] 3.75% | [4] 7.5% | [5] 1.75% | [6] 0.5%

Cc1ccc(NC(=S)Nc2cccc(C(F)(F)F)c2)cc1C
inactive: [1] -11.9% | [2] -4.45% | [3] -5.75% | [4] 4.85% | [5] -7.3% | [6] 20.6%

C/C(=C(/C)c1cc[n+](C)cc1)c1cc[n+](C)cc1
inactive: [2] 60.6% | [3] 67% | [4] 44.4% | [5] 56.3% | [6] 68.5%
active: [1] 74.4%

Cn1c(=O)c2c(nc(C(c3ccccc3)c3ccccc3)n2C)n(C)c1=O
inactive: [1] -11.3% | [2] -25.5% | [3] -3.55% | [4] -33.5% | [5] 6.25% | [6] -18.6%

Nc1nc(C2CCCCC2)cc(=O)[nH]1
inactive: [1] 1.2% | [2] 9% | [3] -4.3% | [4] -25.1% | [5] 5.5% | [6] -0.65%

Nc1ccc(S(=O)(=O)n2c(=O)oc3cc(Cl)ccc32)cc1
inactive: [1] 0.75% | [2] 5.75% | [3] 8.9% | [4] -6.7% | [5] 14.1% | [6] 19.8%

COC(OC)c1cc(C(=O)O)c2ccccc2n1
inactive: [1] -9.45% | [2] -31.2% | [3] -9.85% | [4] -4.6% | [5] -22.2% | [6] -6.6%

O=C(O)CSc1ccn(Cc2ccccc2)c1
inactive: [1] -8.15% | [2] -18.5% | [3] -43.1% | [4] -22.8% | [5] -56.8% | [6] -22.6%

O=S(=O)(c1ccccc1)c1ccc(O)cc1
inactive: [1] -20.8% | [2] -23.8% | [3] -16.9% | [4] -29.8% | [5] -8.35% | [6] -15.7%

CC(=O)N=C1N(/C=C2\C(=O)Oc3ccccc3C2=O)C(=O)/C(=C/c2ccc(OC(C)=O)cc2)N1C
inactive: [1] -9.55% | [2] -17% | [3] -14.9% | [4] 12.9% | [5] 1.05% | [6] 0.75%

O=C(NC12CC3CC(CC(C3)C1)C2)C(=O)c1c[nH]c2ccccc12
inactive: [1] 8.5% | [2] 14.2% | [3] 8.1% | [4] 24.6% | [5] 23.6% | [6] 11.4%

Cc1c(C)c(Br)c(C)c(C)c1Br
inactive: [1] -7.45% | [2] -18.3% | [3] 4.25% | [4] 10.3% | [5] -6.2% | [6] -16.8%

CCCCCCNC(=O)CCC(NC(=O)c1ccc(N(C)Cc2cnc3nc(N)nc(N)c3n2)cc1)C(=O)NCCCCCC (stereo unspecified)
inactive: [1] 18.2% | [2] 17.1% | [3] 19.1% | [4] 19.9% | [5] 25.4% | [6] 28.2%

C[n+]1ccc(/C=C/c2ccc(O)c(O)c2)c2ccccc21
inactive: [1] 49.8% | [2] 33.5% | [3] 41.2% | [4] 20.5% | [5] 3.5% | [6] 43%

Nc1cc2c(cc1Br)-c1ccc(Cl)cc1C2=O
inactive: [1] 1.2% | [2] 5% | [3] 7.3% | [4] -54.4% | [5] 0% | [6] -0.5%

Brc1cc(Br)c(-c2c(Br)cc(Br)cc2Br)c(Br)c1
inactive: [1] -20.8% | [2] -30.2% | [3] -16.1% | [4] 4.2% | [5] -7.5% | [6] -15.7%

OC1C2CC3C(C2)C13 (stereo unspecified)
inactive: [1] -25.6% | [2] -12.6% | [3] 2.25% | [4] 4.8% | [5] -18.4% | [6] -25.8%

CCOC(=O)/C=C/C(=O)N(C)c1ccccc1
inactive: [1] -12.2% | [2] -7.15% | [3] -5.3% | [4] -0.5% | [5] -12.7% | [6] -18.6%

S=C(Nc1ccc2c(c1)Cc1ccccc1-2)Nc1ccc2c(c1)Cc1ccccc1-2
inactive: [1] 25.8% | [2] 18.9% | [3] -39.7% | [4] -12.7% | [5] 27% | [6] 31%

CC(=O)/C=C(/C=N/O)c1ccccc1
inactive: [1] 10.7% | [2] -27.1% | [3] 14.2% | [4] 7.75% | [5] 10.1% | [6] -55.8%

Cn1c(=O)cnc2c3ccccc3ccc21
inactive: [1] 22.8% | [2] 5.15% | [3] 23.6% | [4] 15.8% | [5] 18.4% | [6] 19.6%

Cc1ccc(-n2cnc3sc4c(c3c2=O)CCCC4)cc1
inactive: [1] -12.2% | [2] -10.7% | [3] 0.7% | [4] -9.7% | [5] -7.65% | [6] -16.5%

Cc1cc(=O)n2c(c1)[nH]c1ccccc12
inactive: [1] 3.25% | [2] 0.3% | [3] -5.55% | [4] -0.95% | [5] 1.75% | [6] 1.65%

NC(=O)C1CCCCC1C(=O)O (stereo unspecified)
inactive: [1] 1.5% | [2] 5% | [3] 6.65% | [4] -10.7% | [5] 4.6% | [6] 14.8%

COc1ccc2[nH]c(-c3cccc(N(C)C)c3)cc(=O)c2c1
inactive: [1] -26.1% | [2] -8.1% | [3] -12.5% | [4] -3.95% | [5] -26% | [6] -70.6%

S=C1NC(c2ccccc2)Nc2ccccc21 (stereo unspecified)
inactive: [1] 6.5% | [2] 15.9% | [3] -5.5% | [4] -40.3% | [5] -12.9% | [6] 3.75%

CC(C)(C)OC(=O)N1CCCC1=O
inactive: [1] 9.65% | [2] 13% | [3] 24.8% | [4] 22.3% | [5] 8.05% | [6] 28.5%

O=C(O)CCC1CC1C(=O)c1ccccc1 (stereo unspecified)
inactive: [1] 15.2% | [2] 5.55% | [3] -3.85% | [4] -37% | [5] -28.6% | [6] 17.9%

N=C(N)n1ncc2c1CCC/C2=N/N=C(N)N
inactive: [1] 17.5% | [2] 17.1% | [3] 13.5% | [4] 64.3% | [5] 29.9% | [6] 3.9%

Cn1c(=O)c(C(=O)NC23CC4CC(CC(C4)C2)C3)c(O)c2ccccc21
inactive: [1] -44.2% | [2] -37% | [3] -46.5% | [4] -16.3% | [5] -53% | [6] -19.9%

ClC(=Nc1ccccc1)c1cc(Cl)ccn1
inactive: [1] 18.1% | [2] -1.8% | [3] 8.3% | [4] -12.4% | [5] 50% | [6] 8.15%

O=C(c1ccc(Cl)cc1)N(C(=S)N1CCN(c2ccccn2)CC1)C1CCCCC1
inactive: [1] 4.5% | [2] 13.7% | [3] 15.3% | [4] 6.85% | [5] -16.6% | [6] 19.4%

CCOc1cc(CC[N+](C)(C)C)c2c(ccc3ccc(OC)c(OC)c32)c1OC
inactive: [1] 18.1% | [2] -10.8% | [3] -5.4% | [4] 13.5% | [5] -15.8% | [6] -14.2%

CC(=O)Nc1cc([N+](=O)[O-])ccc1CC(O)c1ccccc1 (stereo unspecified)
inactive: [1] -2.25% | [2] -17.1% | [3] -4.1% | [4] -15.5% | [5] -1% | [6] -16.4%

Reference: PubChem BioAssay (NCI)
